# Results taken from PubChem BioAssay (NCATS).
# Where “and” joins values, the source holds several entries; their conditions need not be identical. Equal values may be shown once. Records with an inconclusive call do not appear. Where a call stands in place of a potency, no number is given. For some assays here: Measured potencies and affinities stand elsewhere. Calls of active or inactive are those of the source.
# Columns and labels:
# [1] = Ebola virus entry assay, blue channel fluorescence
# [2] = Ebola virus entry assay, green fluorescence channel
# [3] = Ebola virus entry assay, ratio channel readout
# [4] = Ebola virus entry assay, blue channel fluorescence; remark: listed apart in the source
# [5] = Ebola virus entry assay, ratio channel
# [6] = qHTS for Activators of Parkin Expression: LOPAC Validation Assay (FLuc Reporter) (AID 720573; active = well fitted curve in the direction sought with a large enough effect; an effect the other way counts as inactive or inconclusive); details: Cell line, PRKN promoter firefly luciferase reporter, vehicle wells = 0, positive control = 100%; series mostly up to 46.1 µM
# Method in brief: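 FLuc signal from Parkin-promoter coincidence reporter neuronal cells, normalized to DMSO and positive control (100%). Cells (1,500/well) pre-incubated 24 h, then exposed to LOPAC compounds in 7-point dose response for 24 h at 37 C, 5% CO2.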
# [7] = qHTS assay for small molecule agonists of the antioxidant response element (ARE) signaling pathway measured by Nrf2-dependant transcriptional activity (AID 720636; active = well fitted curve in the direction sought with a large enough effect in the repeat runs; an effect the other way counts as inactive or inconclusive); details: ARE-luc HepG2, Nrf2 luciferase reporter, 16 h; series mostly up to 92.4 µM
# Method in brief: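 Nrf2-dependent transcription read as ONE-Glo luciferase signal from ARE-luc HepG2 reporter cells after 16 hr compound treatment at 37 C, 5% CO2, in assay medium with 1% dialyzed FBS.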
# [8] = qHTS assay for small molecule agonists of the antioxidant response element (ARE) signaling pathway measured by Nrf2-dependant transcriptional activity - cell viability counter screen (AID 720653; active = well fitted curve in the direction sought with a large enough effect in the repeat runs; an effect the other way counts as inactive or inconclusive); details: ARE-bla HepG2 viability, CellTiter-Glo ATP luminescence, 16 h; stronger effect = lower value
# Method in brief: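 ARE-bla HepG2 cells treated with compounds for 16 h at 37C; this counter screen measures viability as intracellular ATP by CellTiter-Glo luminescence after 30 min at room temperature.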
# [9] = biological target: T1, Hexokinase-4 (Homo sapiens) + Glucokinase regulatory protein (Homo sapiens) (UniProt P35557+Q14397); assay: qHTS assay for inhibitors of recombinant human GCK-GKRP interaction: Diaphorase-coupled assay (AID 743205; active = well fitted curve in the direction sought with a large enough effect; an effect the other way counts as inactive or inconclusive); details: G6PDH/diaphorase resorufin fluorescence; series mostly up to 57.5 µM
# Method in brief: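 A kinetic fluorescence read (Ex 525/Em 590 nm, every minute for 30 minutes) tracked resorufin from a G6PDH-diaphorase coupled GCK reaction. It contained 10 nM GST-GCK, 10 nM FLAG-GKRP, 5 mM glucose, 0.4 mM ATP in Hepes pH 7.6. Normalized to with/without-enzyme DMSO controls.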
# [10] = biological target: T1, Hexokinase-4 (Homo sapiens) + Glucokinase regulatory protein (Homo sapiens); assay: qHTS assay for inhibitors of recombinant human GCK-GKRP interaction: ADP-Glo assay (AID 743206; active = well fitted curve in the direction sought with a large enough effect; an effect the other way counts as inactive or inconclusive); details: ADP-Glo luminescence, 60 min, 0% = vehicle-only wells with enzyme present; series mostly up to 76.9 µM
# Method in brief: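 Pin-transferred compounds meet a 15 nM GST-GCK/15 nM FLAG-GKRP/2 uM S6P mix (dispense concentrations). ATP is then added to 0.4 mM final with 5 mM glucose, and the reaction runs 60 min at room temperature. ADP is quantified luminescently.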
# [11] = qHTS Assay for Identifying Gametocytocidal Compounds (AID 743244; active = well fitted curve in the direction sought with a large enough effect; an effect the other way counts as inactive or inconclusive; note: potency is the fitted concentration of half-maximal effect;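 for max response: actives lower the fluorescent signal which means gametocytes are killed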); details: P. falciparum 3D7 stage III-V gametocytes, alamarBlue, 72 h; max response: stronger effect = lower value
# Method in brief: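 Using 20,000 stage III–V 3D7 gametocytes per well, compounds were incubated 72 h under 37 °C/5% CO2. Viability was then assessed by 24 h alamarBlue reduction, measured fluorometrically at 525/598 nm.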
# [12] = qHTS assay for cell viability of HEK293 cells (AID 743288; active = well fitted curve in the direction sought with a large enough effect; an effect the other way counts as inactive or inconclusive; note: nearly all actives have a fitted effect of over 50% in size); details: ATP luminescence (CellTiter-Glo), 18 h, stronger effect = lower value
# Method in brief: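 Readout is luciferase-coupled ATP content (CellTiter-Glo luminescence, 30 min room temperature) as a measure of metabolically competent cells. Parental HEK293 cells were plated 5 h or more before compound addition, then treated 18 h at 37 C.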
# [13] = qHTS profiling of the MIPE4 collection as inhibitors of Plasmodium falciparum (3D7) proliferation (AID 743344; call rule not given here); details: P. falciparum 3D7 in erythrocytes, SYBR Green DNA fluorescence, 72 h; at 28.5 µM (top of the series) unless noted
# Method in brief: (§1)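 Parasite DNA was quantified by SYBR Green I fluorescence (ex 485, em 535 nm) after overnight lysis in saponin/Triton buffer at room temperature. Cultures at 0.3% parasitemia and 2.5% hematocrit were first exposed to compound for 72 h at 37 C; signals were normalised to artemisinin (0.29 uM) and vehicle wells.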
# [14] = qHTS profiling of the MIPE4 collection as inhibitors of Plasmodium falciparum (DD2) proliferation (AID 743345; call rule not given here); details: P. falciparum Dd2 in erythrocytes, SYBR Green DNA, 72 h; at 28.5 µM (top of the series) unless noted
# Method in brief: as §1
# [15] = qHTS profiling of the MIPE4 collection as inhibitors of Plasmodium falciparum (DD2) proliferation (Rep 2) (AID 743346; call rule not given here); details: P. falciparum Dd2 in erythrocytes, SYBR Green DNA, 72 h; at 28.5 µM (top of the series) unless noted
# Method in brief: as §1
# [16] = qHTS profiling of the MIPE4 collection as inhibitors of Plasmodium falciparum (HB3) proliferation (AID 743347; call rule not given here); details: P. falciparum HB3 in erythrocytes, SYBR Green DNA, 72 h; at 28.5 µM (top of the series) unless noted
# Method in brief: as §1
# [17] = qHTS assay for small molecule antagonists of the retinoid-related orphan receptor gamma (ROR-gamma) signaling pathway - cell viability counter screen (AID 720652; active = well fitted curve in the direction sought with a large enough effect in the repeat runs; an effect the other way counts as inactive or inconclusive;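 note: CHO reporter cells with doxycycline-induced ROR-gamma expression; compound exposure lasted 16 hr before ATP read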); details: RORgamma reporter cell line viability counter screen; series mostly up to 92.2 µM
# Method in brief: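 ATP-based viability readout in the ROR-gamma reporter CHO cells after 16 hr compound exposure under doxycycline induction.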
# T1 sequence (P35557 whole entry, looked up): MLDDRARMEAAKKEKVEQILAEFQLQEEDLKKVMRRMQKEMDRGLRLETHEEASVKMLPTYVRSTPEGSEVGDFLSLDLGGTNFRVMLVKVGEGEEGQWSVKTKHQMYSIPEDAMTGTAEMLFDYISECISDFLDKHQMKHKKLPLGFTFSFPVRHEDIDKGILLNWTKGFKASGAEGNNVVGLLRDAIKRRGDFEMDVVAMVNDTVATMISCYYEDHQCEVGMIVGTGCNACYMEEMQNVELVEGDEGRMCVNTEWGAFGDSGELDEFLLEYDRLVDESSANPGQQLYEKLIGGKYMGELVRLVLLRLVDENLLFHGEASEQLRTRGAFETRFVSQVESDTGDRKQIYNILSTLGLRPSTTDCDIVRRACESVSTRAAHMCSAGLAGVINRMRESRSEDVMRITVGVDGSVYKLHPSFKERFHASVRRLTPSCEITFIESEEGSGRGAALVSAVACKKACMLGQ
# T1 sequence (Q14397 whole entry, looked up): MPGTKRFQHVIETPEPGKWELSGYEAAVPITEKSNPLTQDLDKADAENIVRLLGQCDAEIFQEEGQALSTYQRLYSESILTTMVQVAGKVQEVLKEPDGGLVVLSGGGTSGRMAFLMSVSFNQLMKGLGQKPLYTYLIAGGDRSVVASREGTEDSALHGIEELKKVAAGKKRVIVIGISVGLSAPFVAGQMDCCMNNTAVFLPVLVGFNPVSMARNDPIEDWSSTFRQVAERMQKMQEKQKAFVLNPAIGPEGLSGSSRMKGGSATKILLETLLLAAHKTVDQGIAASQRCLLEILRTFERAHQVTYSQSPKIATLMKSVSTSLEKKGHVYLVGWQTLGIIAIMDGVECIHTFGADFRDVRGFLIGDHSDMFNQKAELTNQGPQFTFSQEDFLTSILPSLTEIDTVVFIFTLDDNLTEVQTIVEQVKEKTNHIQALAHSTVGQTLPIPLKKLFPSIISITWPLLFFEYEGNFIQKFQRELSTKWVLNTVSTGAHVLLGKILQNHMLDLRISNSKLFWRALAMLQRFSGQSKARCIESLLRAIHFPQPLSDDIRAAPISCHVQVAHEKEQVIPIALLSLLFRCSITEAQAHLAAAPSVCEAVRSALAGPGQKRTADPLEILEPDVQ
smiles,measurement,setting,value
CCn1cc(C(=O)O)c(=O)c2cc(F)c(N3CCNC(C)C3)c(F)c21 (stereo not given),outcome,[1],inactive
same,outcome,[2],inactive
same,outcome,[3],inactive
same,outcome,[4],inactive
same,outcome,[5],inactive
O=C(O)CCCc1ccc(N(CCCl)CCCl)cc1,outcome,[6],inactive
same,outcome,[7],inactive
same,max response,[8],-0.747% (inactive) and 2.01% (inactive)
same,outcome,[9],inactive
same,outcome,[10],inactive
same,max response,[11],-1.81% (inactive) and 3.48% (inactive)
same,max response,[12],-9.24% (inactive) and -11.4% (inactive)
same,"parasite growth, % of DMSO control",[13],70.9%
same,"parasite growth remaining, % of DMSO control (lower = more inhibition)",[14],82.7%
same,"parasite growth, % of control (lower = inhibition)",[15],81.2%
same,"growth, % of control",[16],54.2%
same,outcome,[1],inactive
same,outcome,[2],inactive
same,outcome,[3],inactive
same,outcome,[5],inactive
CN1C(CSCC(F)(F)F)Nc2cc(Cl)c(S(N)(=O)=O)cc2S1(=O)=O (stereo not given),outcome,[1],inactive
same,outcome,[2],inactive
same,outcome,[3],inactive
same,outcome,[4],inactive
same,outcome,[5],inactive
CN1C[C@H](C(=O)N[C@]2(C)O[C@@]3(O)[C@@H]4CCCN4C(=O)[C@H](Cc4ccccc4)N3C2=O)C=C2c3cccc4[nH]cc(c34)C[C@H]21,outcome,[7],inactive
same,outcome,[17],inactive
same,max response,[8],-19% (inactive) and -17.1% (inactive)
same,Potency,[11],8.91 µM (active)
same,max response,[12],-13.1% (inactive) and -12.3% (inactive)
same,outcome,[1],inactive
same,outcome,[2],inactive
same,outcome,[3],inactive
COc1cc(C(=O)NS(=O)(=O)c2ccccc2C)ccc1Cc1cn(C)c2ccc(NC(=O)OC3CCCC3)cc12,outcome,[1],inactive
same,outcome,[2],inactive
same,outcome,[3],inactive
same,outcome,[4],inactive
same,outcome,[5],inactive
O=C(N[C@H](CO)[C@H](O)c1ccc([N+](=O)[O-])cc1)C(Cl)Cl,outcome,[1],inactive
same,outcome,[2],inactive
same,outcome,[3],inactive
same,outcome,[5],inactive
C[C@]12CCC(=O)C=C1CC[C@H]1[C@@H]3CC[C@](O)(C(=O)CO)[C@@]3(C)C[C@H](O)[C@@]12F,outcome,[1],inactive
same,outcome,[2],inactive
same,outcome,[3],inactive
same,outcome,[5],inactive
C[C@]1(O)CC[C@H]2[C@@H]3CCC4=CC(=O)CC[C@]4(C)[C@@]3(F)[C@@H](O)C[C@@]21C,outcome,[7],inactive
same,outcome,[17],inactive
same,max response,[8],-5.41% (inactive)
same,max response,[11],8.13% (inactive)
same,max response,[12],-0.591% (inactive)
same,outcome,[1],inactive
same,outcome,[2],inactive
same,outcome,[3],inactive
C=C[C@H]1CN2CC[C@H]1C[C@H]2[C@H](O)c1ccnc2ccc(OC)cc12,outcome,[1],inactive
same,outcome,[2],inactive
same,outcome,[3],inactive
same,AC50,[4],25.1 µM (active)
same,AC50,[5],22.4 µM (active)
CCC1(C)CC(=O)NC1=O (stereo not given),"parasite growth remaining, % of DMSO control (lower = more inhibition)",[14],111%
same,"parasite growth, % of control (lower = inhibition)",[15],96.3%
same,outcome,[1],inactive
same,outcome,[2],inactive
same,outcome,[3],inactive
same,outcome,[4],inactive
same,outcome,[5],inactive
CCc1cc(C(N)=S)ccn1,outcome,[1],inactive
same,outcome,[2],inactive
same,outcome,[3],inactive
same,outcome,[4],inactive
same,outcome,[5],inactive
C[N+]1(C)CCCC(OC(=O)C(O)(c2ccccc2)c2ccccc2)C1 (stereo not given),outcome,[1],inactive
same,outcome,[2],inactive
same,outcome,[3],inactive
same,outcome,[5],inactive
NCCCCCC(=O)O,outcome,[1],inactive
same,outcome,[2],inactive
same,outcome,[3],inactive
same,outcome,[4],inactive
same,outcome,[5],inactive
CC(NC(C)(C)C)C(=O)c1cccc(Cl)c1 (stereo not given),outcome,[6],inactive
same,outcome,[9],inactive
same,outcome,[10],inactive
same,max response,[11],-0.241% (inactive) and 10.5% (inactive)
same,"parasite growth, % of DMSO control",[13],26.6%
same,"parasite growth remaining, % of DMSO control (lower = more inhibition)",[14],55.9%
same,"parasite growth, % of control (lower = inhibition)",[15],31%
same,"growth, % of control",[16],7.91%
same,outcome,[1],inactive
same,outcome,[2],inactive
same,outcome,[3],inactive
same,outcome,[4],inactive
O=C1Nc2ccc(Cl)cc2C(c2ccccc2)=NC1O (stereo not given),max response,[11],6.98% (inactive) and -4.42% (inactive)
same,outcome,[1],inactive
same,outcome,[2],inactive
same,outcome,[3],inactive
CCN1CC(CCN2CCOCC2)C(c2ccccc2)(c2ccccc2)C1=O (stereo not given),outcome,[1],inactive
same,outcome,[2],inactive
same,outcome,[3],inactive
same,outcome,[5],inactive
CN[C@@H](C)Cc1ccccc1,max response,[11],5.78% (inactive)
same,outcome,[1],inactive
same,outcome,[2],inactive
same,outcome,[3],inactive
NC(N)=NC(=O)Cc1c(Cl)cccc1Cl,outcome,[1],inactive
same,outcome,[2],inactive
same,outcome,[3],inactive
same,outcome,[4],inactive
same,outcome,[5],inactive
C#CCN[C@@H]1CCc2ccccc21,outcome,[1],inactive
same,outcome,[2],inactive
same,outcome,[3],inactive
same,outcome,[4],inactive
same,outcome,[5],inactive
CC(C)[C@H](N)C(=O)OCCOCn1cnc2c(=O)[nH]c(N)nc21,"parasite growth remaining, % of DMSO control (lower = more inhibition)",[14],94%
same,"parasite growth, % of control (lower = inhibition)",[15],136%
same,"growth, % of control",[16],102%
same,outcome,[1],inactive
same,outcome,[2],inactive
same,outcome,[3],inactive
same,outcome,[5],inactive
NCC[C@H](O)C(=O)N[C@@H]1C[C@H](N)[C@@H](O[C@H]2O[C@H](CN)[C@@H](O)[C@H](O)[C@@H]2O)[C@H](O)[C@@H]1O[C@H]1O[C@H](CO)[C@@H](O)[C@H](N)[C@@H]1O,outcome,[1],inactive
same,outcome,[2],inactive
same,outcome,[3],inactive
same,outcome,[4],inactive
same,outcome,[5],inactive
C=CCN1C[C@H](C(=O)N(CCCN(C)C)C(=O)NCC)C[C@@H]2c3cccc4[nH]cc(c34)C[C@H]21,outcome,[1],inactive
same,outcome,[2],inactive
same,outcome,[3],inactive
same,outcome,[4],inactive
same,outcome,[5],inactive
NS(=O)(=O)c1cc(C2(O)NC(=O)c3ccccc32)ccc1Cl (stereo not given),outcome,[1],inactive
same,outcome,[2],inactive
same,outcome,[3],inactive
same,outcome,[4],inactive
same,outcome,[5],inactive
NC(=O)N1c2ccccc2C=Cc2ccccc21,outcome,[1],inactive
same,outcome,[2],inactive
same,outcome,[3],inactive
same,outcome,[5],inactive
